Values joined by “and” are separate entries in the source; they are usually repeats but may differ in a detail not shown here. Equal entries are not always repeated. Records with an inconclusive call do not appear. Where a call stands in place of a potency, no number is given. Active and inactive are the calls of the source. The call rests on the fitted dose curve; in most records, active means well fitted inhibition curve with a large enough effect; inconclusive means small, poorly fitted or top-dose-only effect; inactive means no such curve, though single readings can be large or run the other way.
Potency means the concentration at half of the fitted maximal effect.

The nature of the assay: S16 Schwann cell PMP22 intronic element firefly luciferase assay (AID 624032). Further: nearly all actives have a fitted effect of over 30% in size. To be noted: S16 rat Schwann cells, PMP22 element FLuc, 24 h; series mostly up to 57.5 µM. The source says: Charcot-Marie-Tooth-Association [CMTA]
National Center for Advancing Translational Sciences [NCATS]
Charcot-Marie-Tooth (CMT) disease was first characterized by Jean-Martin Charcot and Pierre Marie in France and, independently, by Howard Henry Tooth in England in 1886. CMT is one of the most common inherited neurological diseases, affecting approximately 1 in 2,500 Americans. […] The most prevalent type of CMT is known as CMT1A and caused by a duplication of the PMP22 gene which leads to over-expression of this protein. PMP22 is a glycosylated intrinsic membrane protein accounting for 2-5% of the myelin protein content, and its over-expression results in demyelination and subsequently axonal loss.
A pair of cellular transcription-based assays was developed in the S16 rat Schwann cell lines (Hai, M., et al., 2002) stably transfected with orthogonal reporters - firefly luciferase (Fluc) and beta-lactamase (beta-Lac) - whose expression is driven by an intronic regulatory element of the PMP22 gene (Jones, E.A., et al., 2011) to recapitulate endogenous expression of PMP22. The current assay employs Fluc to report on PMP22 expression. A comprehensive library of approved drugs, the NCGC Pharmaceutical Collection (Huang, R., et al., 2011), was screened in the cross-validating platform of the orthogonal reporter assays to identify drug modulators inhibitory towards PMP22 expression.
A set of counter-screens was devised to address non-specific activity of the library. An ATP-dependent CellTiter-Glo assay (developed by Promega Corp) was utilized to control cell viability. In addition, biochemical Fluc enzyme assay was performed to assess direct inhibition of the Fluc enzymatic activity.
Hai, M., Muja, N., DeVries, G.H., Quarles, R.H. and Patel, P.I. Comparative analysis of Schwann cell lines as model systems for myelin gene transcription studies. J Neurosci Res, 2002. 69(4): pp 497-508
Huang, R., Southall, N., Wang, Y., Yasgar A., Shinn P., Jadhav, A. , Nguyen, D.-T. and Austin, C.P., The NCGC pharmaceutical collection: a comprehensive resource of clinically approved drugs enabling repurposing and chemical genomics. Sci Transl Med, 2011. 3(80): p. 80ps16.
S16 Schwann cell PMP22 intronic element firefly luciferase assay
The FLuc-expressing S16 cells were seeded in white solid 1536-well plates at between 500-750 cells/4uL in DMEM medium containing 10% FBS, w/o phenol red. After overnight incubation at 37 degree Celsius/5% C02, 23 nL of compounds or DMSO were delivered to each well using a pin tool, followed by 24h-incubation at 37 degree Celsius/5% C02. Then 4 uL ONE-Glo luminescent substrate mix (Promega) was added to each well. Luminescence was measured on a ViewLux plate reader (Perkin Elmer). The % activity was determined by normalizing to the average readings of PTC124 (a positive control) - treated cells relative to DMSO-treated cells (0% Activity). The concentration-effect curves were then classified based on curve quality (r2), response magnitude and degree of measured activity.
Turning to `CCC1(c2ccccc2)C(=O)NC(=O)N(C)C1=O` (stereo not given), the Potency result is “inactive”.

In the case of `O=C(NCNC(=O)NC1C(=O)NC(=O)N1CO)NC1C(=O)NC(=O)N1CO` (stereo not given), the Potency entry is “inactive”.

In the case of `CNC(=O)Oc1ccccc1C(=O)Nc1ccccc1`, the Potency entry is “inactive”.

Regarding `CN1C2CCC1CC(OC(c1ccccc1)c1ccc(Cl)cc1)C2` (stereo not given), the Potency is 25.6 µM (active).

Consider `C[N+]1(C)CCCCC1COC(=O)C(O)(c1ccccc1)c1ccccc1` (stereo not given), for which the Potency result is “inactive”.

As for `O=c1[nH]c(=O)n(Cl)c(=O)n1Cl`, the Potency result is “inactive”.

Turning to `NCC(O)c1cccc(O)c1` (stereo not given), the Potency result is “inactive”.

For `N#CC1(N2CCCCC2)CCCCC1`, the Potency result is “inactive”.

For `CC(C)CCON=O`, the Potency entry was “inactive”.

`O=C/C=C/c1ccccc1`: the Potency result was “inactive”.

Take `c1ccc2cc(CC3=NCCN3)ccc2c1`: the Potency result was “inactive”.

In the case of `ClCC1CO1` (stereo not given), the Potency result is “inactive”.

For the molecule `Cc1sc2ccccc2c1CC1=NCCN1`, the Potency result was “inactive”.

For the molecule `CC(N)Cc1ccc(O)cc1` (stereo not given), the Potency is 9.07 µM (active).

Take `CN1c2ccccc2C(NCCCCCCC(=O)O)c2ccc(Cl)cc2S1(=O)=O` (stereo not given): the Potency entry is “inactive”.

For the molecule `CC(=O)O[C@H]1CC[C@H]2[C@@H]3CCC4=CC(=O)CCC4=C3C=C[C@]12C`, the Potency was 8.09 µM (active).

Turning to `[Cl-].[Cl-].[Hg+2]`, the Potency was 0.809 µM (active).

With `CCC(N)Cc1c[nH]c2ccccc12` (stereo not given), the Potency entry is “inactive”.

With `[N-]=[N+]=CC(=O)OCC(N)C(=O)O` (stereo not given), the Potency result was “inactive”.

Consider `CCNC(C)Cc1cccc(C(F)(F)F)c1` (stereo not given), for which the Potency result was “inactive”.

On to `c1ccc2sc(SNC3CCCCC3)nc2c1`, for which the Potency entry is “inactive”.

Regarding `COC1=CC=C2[C@H]3Cc4ccc(OC)c5c4[C@@]2(CCN3C)[C@H]1O5`, the Potency entry is “inactive”.

For the molecule `CCOc1ccc2c3c1O[C@H]1[C@@H](O)C=C[C@H]4[C@@H](C2)N(C)CC[C@@]341`, the Potency is 16.1 µM (active).

Turning to `CN1[C@@H]2CC[C@H]1CC(OC1c3ccccc3CCc3ccccc31)C2` (stereo not given in full), the Potency entry is “inactive”.

In the case of `CNC1(c2ccccc2Cl)CCCCC1=O` (stereo not given), the Potency entry was “inactive”.

`CCCCNCC(O)c1ccc(O)cc1` (stereo not given): the Potency is 1.81 µM (active).

`C=CCC1(C(C)CCC)C(=O)N=C(S)NC1=O` (stereo not given): the Potency result was “inactive”.

Regarding `CN1CCCC(=C(c2cccs2)c2cccs2)C1`, the Potency result is “inactive”.

For the molecule `CCOP(=O)(OCC)O/C(=C/Cl)c1ccc(Cl)cc1Cl`, the Potency result was “inactive”.

For the molecule `O=C1CC[C@@]2(O)C3Cc4ccc(O)c5c4C2(CCN3CC2CC2)[C@H]1O5` (stereo not given in full), the Potency result was “inactive”.

Take `CC(C)(C)c1cc(O)ccc1O`: the Potency is 7.21 µM (active) and 28.7 µM (active).

Take `O=[N+]([O-])c1cc(I)c(O)c(I)c1`: the Potency entry is “inactive”.

With `[O]=[Cd]`, the Potency entry was “inactive”.

In the case of `S=C(S)N1CCNCC1`, the Potency entry was “inactive”.

Regarding `O=C1CN(O)C(c2ccccc2)=c2cc(Cl)ccc2=N1`, the Potency result was “inactive”.

With `CCCC(C)C1(CC)C(=O)NC(=O)NC1=O` (stereo not given), the Potency result was “inactive”.

For the molecule `N#CN`, the Potency entry was “inactive”.

For `O=C1CCO1`, the Potency entry is “inactive”.

Turning to `O[C@H]1[C@H]2[C@H](O)CCCN2C[C@H]1O`, the Potency result is “inactive”.

Take `C[N+]1(C)C2CCC1CC(OC(=O)c1c[nH]c3ccccc13)C2` (stereo not given): the Potency result is “inactive”.

(Values after PubChem BioAssay (NCATS).)
